Sampled rows, rich in hits. Any-hit rate of the full collection: about 3%.
PLK1 PBD block – qHTS for Inhibitors of PLK1-PDB (polo-like kinase 1 - polo-box domain): Primary Screen. Serine/threonine-protein kinase PLK1 (Homo sapiens), P53350. Plk1 PBD binding of FITC phosphopeptide, fluorescence polarization. Potency, µM, for the others: max response, negative = inhibition, actives largely listed as inhibitors. 2.8% of 360,000 active. AID 720504, 2013; also: series mostly up to about 57 µM; nearly all actives have a fitted effect of over 65% in size
ALOX12 inh – Primary qHTS assay for inhibitors of human arachidonate 12S-lipoxygenase (ALOX12): Round 2; Polyunsaturated fatty acid lipoxygenase ALOX12 (Homo sapiens), P18054; Potency, µM (highest dose often 108 µM), inactives show at the top dose activity change, negative = inhibition, usual class: inhibitors; purified 12hLO, xylenol orange hydroperoxide absorbance; AID 1671190, 2021; 1.1% of 580,000 active
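Hydroperoxide product was detected by ferrous iron/xylenol orange as the 573 to 405 nm absorbance ratio. Arachidonic acid at 40 uM (final) was turned over for 30 min at room temperature by 150 nM human 12hLO, pH 7.0 Hepes buffer, after 15 min compound preincubation.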
KAT2A inh – qHTS Assay for Inhibitors of GCN5L2; Histone acetyltransferase KAT2A (Homo sapiens), Q92830; GCN5L2 HAT assay, ThioGlo1 CoA-SH fluorescence; Potency, µM (titrated, usually from 58.9 µM), without a hit: top-dose activity change, negative = inhibition, actives largely listed as inhibitors; 0.21% of 390,000 active
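ThioGlo1-coupled HAT assay: 20nM GCN5L2, 70uM acetyl-CoA, 75uM H3(1-25) peptide, pH 7.5. Fluorescence read at 340/540nm at start and after 20 min at room temperature.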
VDR inh – Inhibitors of the vitamin D receptor (VDR): qHTS; Vitamin D3 receptor (Homo sapiens), P11473; VDR-SRC2-3 peptide fluorescence polarization, 2 h; Potency, µM, inactives show max response, negative = inhibition, usual class: inhibitors; 0.93% of 400,000 active; AID 504847, 2011
Target sequence (P11473 whole entry, looked up): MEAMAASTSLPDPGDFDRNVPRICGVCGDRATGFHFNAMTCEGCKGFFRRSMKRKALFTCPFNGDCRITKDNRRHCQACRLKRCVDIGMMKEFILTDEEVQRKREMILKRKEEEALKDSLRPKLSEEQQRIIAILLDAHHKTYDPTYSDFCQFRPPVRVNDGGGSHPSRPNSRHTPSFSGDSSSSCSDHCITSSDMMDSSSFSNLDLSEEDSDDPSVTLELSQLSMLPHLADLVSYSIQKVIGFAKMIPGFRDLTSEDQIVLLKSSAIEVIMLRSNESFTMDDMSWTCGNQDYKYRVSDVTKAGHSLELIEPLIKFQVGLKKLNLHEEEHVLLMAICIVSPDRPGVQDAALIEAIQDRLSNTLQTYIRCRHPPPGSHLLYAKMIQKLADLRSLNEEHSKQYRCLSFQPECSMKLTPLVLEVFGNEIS
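Measured by FP: displacement of SRC2-3 coactivator peptide from VDR by library compounds, following a two-hour ambient incubation.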
An asterisk follows results filed as active; ? = inconclusive; . = no result given. Calls follow the shape of the dose curve; as a rule, active = well fitted curve in the direction sought with a large enough effect; inconclusive = small, poorly fitted or top-dose-only effect, or another doubt; inactive = no such curve, though single readings can be large; an effect the other way counts as inactive or inconclusive. % is scaled to controls: 0 for no effect and ±100 for the full control effect; potency is read from the fitted curve at half-maximal effect.

SMILES | PLK1 PBD block | ALOX12 inh | KAT2A inh | VDR inh
O=C(CCCc1ccccc1)Nc1ccc(Br)cc1F | 6.7µM* | . | -6% | 22µM*
CN(C)c1ccc(NC(=S)Nc2ccc3c(c2)c(=O)n(C)n3-c2ccc(C(C)(C)C)cc2)cc1 | 27µM* | ? | . | .
COCCc1noc(-c2ccccc2OC2CN(C(=O)c3ccc(C)nc3)C2)n1 | . | 31% | . | .
COc1ccc(CN2CCN(C/C=C/c3ccccc3)CC2)c(OC)c1OC | . | 0.56µM* | . | .
Cc1cc(C(=O)NC(=S)Nc2cccc(C(=O)O)c2C)ccc1[N+](=O)[O-] | -7% | 20µM* | -9% | 16%
CCCCN(C)C(=O)c1cc(=O)[nH]c2ccccc12 | . | 5% | . | .
Cc1oc(-c2cccs2)nc1CC(=O)Nc1ccc(F)c(F)c1F | . | -23% | . | .
Cc1ccc(S(=O)(=O)Nc2ccc(O)c(Sc3ncn[nH]3)c2)cc1 | -7% | ? | -1% | 3%
Cc1ccc(S(=O)(=O)NCCOc2nc(N(C)C)nc(N3CCOCC3)n2)cc1 | -4% | -17% | -13% | -11%
CC[C@]12c3[nH]c4cc(-c5ccco5)ccc4c3CCN1C(=O)[C@@H](CC(=O)NCCC1=CCCCC1)C[C@@H]2C(=O)N1CCN(C(=O)C2CC2)CC1 | 21µM* | ? | -10% | ?
CCC(CC)C(=O)Nc1nn2c(CC(C)C)nnc2s1 | . | 16µM* | . | .
CONC(=O)CCN1C(=O)CSc2ccccc21 | . | 1% | . | .
N#CC1=C(N)C2=CCCC[C@H]2[C@H](c2ccccc2)C1(C#N)C#N | -27% | -25% | -4% | 79µM*
Brc1ccc(-c2ccc(-c3nnc(-c4ccco4)o3)o2)cc1 | . | 14µM* | . | .
Cc1nc2cc(-c3ccccc3)nn2c(C)c1CCC(=O)NCc1ccc2c(c1)OCO2 | . | -50% | . | .
Cn1c(Oc2ccc(-c3ccc(Br)cc3)cc2)c(C#N)c(=O)n(C)c1=O | . | 13µM* | . | .
CCOC(=O)CSc1nc2ccc(NC(=O)c3ccc(Cl)cc3)cc2s1 | . | -4% | -8% | -1%
CC(C)[C@H](NC(=O)C1CCN(S(=O)(=O)c2ccc(F)cc2)CC1)C(=O)NCc1ccco1 | 27µM* | 2% | 0% | -26%
N#Cc1c(-c2ccccc2)nc(SCc2nc(N)nc(N3CCCCC3)n2)[nH]c1=O | 3µM* | ? | -7% | -18%
Cc1ccc(C(C)C)c(OCc2ccc(C(=O)N/N=C/c3ccc(C(=O)O)cc3)cc2)c1 | 24µM* | -1% | -2% | -4%
COc1ccc(F)cc1S(=O)(=O)n1cc(C)nc1-c1ccccc1 | 4.2µM* | 21% | 2% | ?
CCOC(=O)N1CC=C2C(C#N)=C(N)C(C#N)(C#N)[C@H](c3cccs3)C2C1 (stereo partly drawn) | -14% | 28% | -3% | -9%
N=c1n(CCN2CCCCC2)c2ccccc2n1CC(=O)c1cccs1 | 0% | 1% | 2% | -1%
CC(=O)Nc1cccc(NC(=S)Nc2ccc(F)c(Cl)c2)c1 | 30µM* | ? | -4% | -4%
COCCn1cnc2c1c(=O)n(CC(=O)Nc1ccc3c(c1)OCCO3)c(=O)n2CC(C)C | . | 4% | . | .
SMILES | PLK1 PBD block | ALOX12 inh | KAT2A inh | VDR inh
O=C(c1cc(COc2c(F)cccc2F)on1)N1CCCCCC1 | -14% | 14% | -3% | -5%
COc1ccc(Nc2cc3c(cn2)cc(-c2cccc(C(F)(F)F)c2)n3C)cc1 | . | 45µM* | . | .
COc1ccc(N(C(=O)c2ccc(S(=O)(=O)N3CCCCC3)cc2)C2C=CS(=O)(=O)C2)cc1 (stereo not drawn) | . | 41% | . | .
CCCN(C(=O)COC(=O)CSc1ccc([N+](=O)[O-])cc1)C1CCS(=O)(=O)C1 (stereo not drawn) | 11µM* | 29% | -2% | 89µM*
CCC(CO)NS(=O)(=O)c1cc(Cl)ccc1Cl (stereo not drawn) | . | -6% | . | .
CC(=O)N(C1CC1)C1CCOC2(CCN(C(=O)c3n[nH]c4ccccc34)CC2)C1 (stereo not drawn) | . | 3% | . | .
Cc1oncc1C(=S)Nc1ccccc1 | 27µM* | ? | 0% | -4%
Cc1c(C(=O)N2CCCCCC2)c(S(=O)(=O)NCc2ccc(Br)cc2)c(C)n1C | . | -16% | -13% | 0%
COCCOC1CCOC2(CCN(C(=O)c3ccco3)CC2)C1 (stereo not drawn) | . | 23% | . | .
COc1cc(-c2nn3c(-c4ccccn4)nnc3s2)cc(OC)c1OC | . | . | 1% | .
NS(=O)(=O)c1cccs1 | . | 17% | . | .
Cc1cccc(NC(=O)c2cnc3ccccc3n2)n1 | . | 1% | . | .
Cc1ccc(NC(=O)Cc2nn(C)c(=O)c3ccccc23)cc1F | 3µM* | 20% | 21% | ?
COc1cc(CN(C(=O)c2cccc(NC(C)=O)c2)C2CC2)ccc1OC(F)F | . | -5% | . | .
Cc1[nH][nH]c(=O)c1C(c1c(C)[nH][nH]c1=O)c1cn(Cc2cccc3ccccc23)c2ccccc12 | 7.5µM* | 0% | -9% | -21%
COc1ccccc1OCc1nc2ccccc2[nH]1 | 1% | 0% | -19% | 10%
CN(C)c1ccc(/C=N/N2C(=S)SC(C)(C)C2N(O)C(=O)Nc2ccc([N+](=O)[O-])cc2)cc1 (stereo not drawn) | 27µM* | 12% | -16% | -22%
O=C1Cc2cc(-c3csc(NC4CC4)n3)ccc2N1 | . | 40µM* | . | .
O=C(Nc1cnc(N2CCC(N3CCCCC3)CC2)c(C(=O)O)c1)c1ccc(Br)cc1 | . | 40µM* | -9% | 1%
COc1ccccc1-n1c(SCC(=O)O)nc2c(sc(=S)n2-c2ccc(C)c(C)c2)c1=O | -10% | ? | -2% | 5%
CCCCC(=O)Nc1ccc2nc(N3CCN(CC)CC3)cc(C)c2c1 | . | -58% | . | .
N=c1n(CCN2CCCC2)c2ccccc2n1CC(O)c1ccc(Cl)c(Cl)c1 (stereo not drawn) | 24µM* | ? | 16% | 13%
CCN(CC)S(=O)(=O)c1ccc(NC(=O)COc2ccc3c(C)cc(=O)oc3c2)cc1 | . | -1% | . | .
CC(=O)NCCNc1ncnc2ccc(-c3ccccc3Cl)cc12 | . | 32µM* | -4% | 3%
Cc1ccc(-c2ccnc3nc(-n4cccc4)nn23)o1 | 4.7µM* | -11% | 4% | ?
SMILES | PLK1 PBD block | ALOX12 inh | KAT2A inh | VDR inh
Cc1cccc(N2CCN(C(=O)Cn3sc4nc(C)cc(C)c4c3=O)CC2C)c1 (stereo not drawn) | 1.7µM* | . | ? | 16µM*
O=C(Oc1ccc(Br)cc1C(=S)N1CCCC1)c1ccccc1F | 27µM* | -13% | -6% | -14%
CCNc1ncc2nc(-c3cc(F)cc(F)c3)c(=O)n(CCc3ccccc3)c2n1 | . | 11µM* | ? | ?
CC(C)c1cc(C(=O)O)c2cnn(C(C)C)c2n1 | 27µM* | 6% | -5% | ?
Cc1ccc(C(=O)Nc2nnc(-c3ccncc3)o2)cc1 | 1% | 1% | -12% | 20%
Cc1ccc(-c2csc3ncnc(Nc4ccc(N5CCOCC5)cc4)c23)cc1 | 27µM* | 0% | -12% | -7%

Screens from PubChem.
